# BRCT inh green = blocks human BRCA1 BRCT binding to phosphopeptide, green readout; P38398; BRCA1 BRCT-phosphopeptide binding, green fluorescence polarization; Potency, µM (doses to about 76.9 µM), for inactives: at the highest dose activity change, negative = inhibition, actives largely listed as inhibitors; actives 0.05% (n = 75,000); AID 875;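 further: potency means the concentration at half of the fitted maximal effect; plate controls were peptide without protein for full effect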
#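 Fluorescence polarization: His-tagged BRCT (~35 kDa BRCA1 C-terminus, 250 nM) bound to 100 nM fluorescein-labeled phosphorylated 10-aa BACH1 peptide, pH 7.3 phosphate buffer with DTT and Tween 20. Compounds incubated 12 min at room temperature; inhibition read as lowered polarization.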
# HEK293 cAMP cs = counter-screen for TSHR agonists: cAMP increase in parental HEK293; actives 2.5% (n = 73,000); parental HEK293 CNG cAMP sensor, membrane potential fluorescence; Potency, µM (top dose mostly 57.1 µM), without a hit: at the top dose activation, most hits filed as activators; further: potency means the concentration at half of the fitted maximal effect; % of control where 0% means no effect; nearly all actives have a fitted effect of over 55% in size
#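 Counterscreen for endogenous-receptor signalling: CNG-channel HEK 293 cells report cAMP rise by membrane depolarization. After 60 min dye equilibration with 100 uM RO 20-1724, compounds incubated 30 min before bottom-read fluorescence at 590 nm.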
# YjeE inh = inhibitors of E. coli YjeE (TsaE); purified YjeE enzyme, qHTS inhibition assay; actives 0.05% (n = 71,000); AID 605; Potency, µM
#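 Fluorescence polarization of a BODIPY Texas Red–ADP probe (2 uM) bound to purified YjeE (10 uM) was read after 15 min room-temperature incubation with compounds. Loss of polarization marks inhibitors; ADP serves as titrated control.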
# BRCT inh red = BRCT-phosphoprotein interaction inhibition (red fluorophore). P38398. actives 0.03% (n = 75,000). Potency, µM (highest dose often 76.9 µM), without a hit: top-dose activity change, negative = inhibition, most hits filed as inhibitors. BRCT-phosphopeptide binding, red fluorescence polarization; further: on the % scale 0 is the no-effect control and ±100 the full control effect
#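 Fluorescence polarization: 100 nM His-tagged BRCA1 BRCT with 100 nM TAMRA-labelled phospho-BACH1 decapeptide, phosphate buffer pH 7.3 with 150 mM NaCl, DTT, 0.01% Tween 20; 12 min RT. Binding inhibition seen as FP decrease.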
# TSHR agonist = activates the human thyroid stimulating hormone receptor; actives 0.48% (n = 73,000); HEK293-CNG-TSHR cells (CNG channel as cAMP sensor), membrane potential dye, cAMP; Potency, µM (top dose mostly 57.1 µM), without a hit: at the highest dose activation, actives largely listed as activators; AID 926; P16473; active means well fitted activation curve with a large enough effect in the main read-out, with a control signal flat, not every such curve was filed as active; inconclusive means small, poorly fitted or top-dose-only effect, or a change in a side signal; inactive means no such curve, though single readings can be large or run the other way; % of control where 0% means no effect;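 further: the control signal comes from parental cells without the receptor; potency means the concentration at half of the fitted maximal effect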
#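 HEK 293 cells stably expressing TSHR and a cAMP-gated CNG channel; parental CNG-only cells as counterscreen. Cells preloaded 60 min with membrane potential dye plus 100 uM RO 20-1724, then compound 30 min; fluorescence read at 590 nm.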
# DNA Pol III inh = blocks replication by bacterial DNA polymerase III holoenzyme; actives 0.25% (n = 71,000); Potency, µM (top dose mostly 57.1 µM), for inactives: at the highest dose activity change, negative = inhibition; AID 603; reconstituted DNA polymerase III holoenzyme replication, biochemical; further: potency means the concentration at half of the fitted maximal effect; on the % scale 0 is the no-effect control and ±100 the full control effect
#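 Reconstituted *E. coli* holoenzyme (0.35 nM Pol III, 1 nM beta, 154 nM SSB, 2 nM primase) was preincubated with compound for 15 min at RT. Synthesis on 1.4 nM ssM13Gori ran 35 min, then was stopped with PicoGreen/EDTA and read as dsDNA fluorescence.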
# Numbers without * were called inactive; i = inactive; ? = inconclusive; nt = no result given; ! = not active in a repeat; [ ] = remark or other dose. A selection: hits, their analogues and other compounds. The true share with any hit is near 3.2%. Unless noted, the call rests on the fitted dose curve; in most records, active means well fitted curve in the direction sought with a large enough effect; inconclusive means small, poorly fitted or top-dose-only effect, or another doubt; inactive means no such curve, though single readings can be large; an effect the other way counts as inactive or inconclusive.
SMILES,BRCT inh green,HEK293 cAMP cs,YjeE inh,BRCT inh red,TSHR agonist,DNA Pol III inh
CCCCOn1c(C)c(C(=O)OCC)c2c3no[n+]([O-])c3ccc21,0%,7%,i,0%,18%,-1%
Cc1ccnc(N2CCC(C(=O)Nc3ccc(Oc4ccccc4)cc3)CC2)n1,-1%,8%,i,-2%,-2%,0%
CCOC(=O)CSc1nnc2n1C(C)(C)Cc1ccccc1-2,0%,20%,i,-2%,-3%,0%
O=c1cc(N=Nc2ccc(O)cc2)[nH]c(=O)[nH]1,1%[15.4 µM],23%[11.4 µM],i,2%[15.4 µM],-7%[11.4 µM],-9%[11.4 µM]
N#Cc1nc(COc2ccccc2)oc1N1CCOCC1,-1%,1%,i,-2%,7%,2%
Clc1ccc(CSc2nnc(-c3ccncc3)o2)c(Cl)c1,1%,20µM*,i,-1%,?,-4%
Cc1onc(-c2ccccc2Cl)c1C(=O)Nc1ccc(OCC(=O)N2CCOCC2)cc1,0%,4µM*,i,1%,?,3%[11.4 µM]
COc1ccccc1CN1CCCC2(CCN(C(=O)c3ccco3)CC2)C1,-2%,22%,i,-4%,11%,-2%
Cc1cc(C)cc(C(=N)c2ccccc2Cc2cccc3ccccc23)c1,-1%[15.4 µM],2%[11.4 µM],i,1%[15.4 µM],4%[11.4 µM],-10%[11.4 µM]
COc1cccc(OC)c1OCCNC[C@@H]1COc2ccccc2O1,1%,32µM*,i,1%,?,-6%
CCC(C(=O)NCc1ccco1)N(C(=O)CNS(=O)(=O)c1ccc(C)cc1)c1ccccc1OC (configuration not stated),-1%,16µM*,i,-2%,?,-3%
CC(=O)N1CCN(c2ccccc2NC(=O)c2cc(Br)ccc2Cl)CC1,-6%,32µM*,i,1%,?,-3%
CC(=O)Oc1cc2c(c(C)c1OC(C)=O)CC=C1[C@]3(C)CC[C@]4(C)CC[C@@](C)(C(=O)O)CC4[C@]3(C)CC[C@]12C (some centres not stated),0%,nt,nt,0%,nt,nt
COc1ccc(-c2nc3cnc(N4CCNCC4)nc3n(C3CC3)c2=O)cc1,-3%,?,i,0%,?,-3%
CCCn1c(-c2ccc(F)cc2)nc2c(NCCN(C(C)C)C(C)C)nc(C)nc21,0%,13µM*,i,0%,?,0%
CCOc1ccccc1-n1c(SCC(N)=O)nnc1-c1ccccc1,0%,26%,i,0%,7%,-8%
CSCC[C@@H]1NC(=O)C/C=C\[C@@H](C)COC(=O)[C@@H](C)COC1=O,0%[15.4 µM],-1%[11.4 µM],nt,0%[15.4 µM],3%[11.4 µM],nt
CN(CCO)Cc1ncccc1O,-2%[15.4 µM],-1%[11.4 µM],i,-1%[15.4 µM],1%[11.4 µM],-9%[11.4 µM]
O=C(Nc1ccc2nc(-c3ccco3)c(-c3ccco3)nc2c1)N1CCCCCC1,-22%,4%,i,?,-5%,16µM*
CCCCn1c(CN(C)Cc2ccccc2)nc2c1c(=O)n(C)c(=O)n2C,0%,16µM*,i,-1%,?,-8%
Clc1ccc(-c2nnc(-c3ccccc3)o2)c(Cl)c1,-2%,32µM*,i,1%,?,0%
C[n+]1cc2c3c(ccc2c2ccc4cc5c(cc4c21)OCO5)OCO3,-1%[3.08 µM],-32%[25.6 µM],i,0%,?,32µM*!
CN(C(=O)c1ccccc1)c1nc2ccccc2s1,0%,10%,i,-2%,10%,2%
CC(C)(C)NC(=O)NC(=O)COC(=O)COc1ccc2c(c1)CCC2,-4%,17%,i,-3%,5%,-2%
CCOC(=O)C(=O)C1(C(=O)OCC)Oc2cc(OC)cc(OC)c2C(=O)C1c1ccccc1 (configuration not stated),-1%,nt,nt,0%,nt,nt

# Screening results from PubChem.
